Reference: PubChem BioAssay (NCATS)
Inconclusive results are not listed. The source made the active and inactive calls. Calls follow the shape of the dose curve; as a rule, active = well fitted inhibition curve with a large enough effect; inconclusive = small, poorly fitted or top-dose-only effect; inactive = flat fitted curve, though single readings scatter.

The compounds below were run against Ubiquitin carboxyl-terminal hydrolase 1 (Homo sapiens) (UniProt O94782) (assay: Inhibitors of USP1/UAF1: Pilot qHTS (AID 504865;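 also: rhodamine fluorescence freed from ubiquitin-rhodamine substrate followed over time; top concentration of the series differs between compounds; nearly all actives have a fitted effect of over 35% in size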)). Details: purified USP1/UAF1, Ub-rhodamine cleavage fluorescence; series mostly up to 54.9 µM; activity change, negative = inhibition: at the top concentration.
Sequence of Ubiquitin carboxyl-terminal hydrolase 1 (Homo sapiens) (O94782 whole entry, looked up): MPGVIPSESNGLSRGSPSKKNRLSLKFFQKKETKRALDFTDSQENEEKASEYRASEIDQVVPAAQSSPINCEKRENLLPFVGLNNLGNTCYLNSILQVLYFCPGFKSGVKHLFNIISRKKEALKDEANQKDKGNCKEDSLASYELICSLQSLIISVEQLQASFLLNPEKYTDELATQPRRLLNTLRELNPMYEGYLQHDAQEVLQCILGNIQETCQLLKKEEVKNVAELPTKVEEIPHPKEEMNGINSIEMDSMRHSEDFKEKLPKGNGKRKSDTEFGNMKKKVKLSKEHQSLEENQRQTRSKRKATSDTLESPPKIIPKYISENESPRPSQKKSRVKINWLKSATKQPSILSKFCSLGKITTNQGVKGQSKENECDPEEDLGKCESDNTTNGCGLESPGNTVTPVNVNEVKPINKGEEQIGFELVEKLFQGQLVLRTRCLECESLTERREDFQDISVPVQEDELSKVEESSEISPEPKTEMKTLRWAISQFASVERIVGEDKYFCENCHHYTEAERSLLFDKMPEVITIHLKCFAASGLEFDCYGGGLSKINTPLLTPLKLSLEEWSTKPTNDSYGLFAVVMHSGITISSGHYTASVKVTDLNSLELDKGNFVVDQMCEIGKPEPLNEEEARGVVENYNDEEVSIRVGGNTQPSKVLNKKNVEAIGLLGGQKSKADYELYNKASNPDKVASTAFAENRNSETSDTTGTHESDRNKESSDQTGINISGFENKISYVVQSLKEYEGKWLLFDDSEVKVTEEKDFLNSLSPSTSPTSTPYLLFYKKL
Excerpt: Deubiquitinating enzymes (DUBs) are a class of enzymes that can cleave isopeptide bond formed between the C-terminal carboxylate of ubiquitin and a lysine side-chain amino group on the target protein. Among them, ubiquitin specific proteases (USPs) constitute the largest DUB family. Human USPs are emerging as promising targets for pharmacological intervention because of their connection to a number of human diseases, including prostate, colon and breast cancer (1, 2), pediatric acute lymphoblastic leukemia (3), and familial cylindromatosis (4). The advantage of inhibiting USPs lies in the potential specificity of therapeutic intervention that can lead to better efficacy and reduce nonspecific side effects.
In a collaboration between the University of Delaware and the NIH Chemical Genomics Center, a high-throughput screen assay was developed to screen for USP1/UAF1 inhibitors. This miniaturized assay has a fluorescent read-out and is used to screen the NIH Molecular Libraries Small Molecule Repository (MLSMR) in order to identify a small molecule that inhibits USP1.
NIH Chemical Genomics Center [NCGC]
NIH Molecular Libraries Probe Centers Network [MLPCN]
Assay Submitter (PI): Zhihao Zhuang, University of Delaware
1. Priolo, C., et al. (2006) The isopeptidase USP2a protects human prostate cancer from apoptosis. Cancer Res 66, 8625-8632
2. Popov, N., et al. (2007) The ubiquitin-specific protease USP28 is required for MYC stability. Nat Cell Biol 9, 765-774
3. De Pitta, C., et al. (2005) A leukemia-enriched cDNA microarray platform identifies new transcripts with relevance to the biology of pediatric acute lymphoblastic leukemia. Haematologica 90, 890-898
4. Kovalenko, A., et al. (2003) The tumour suppressor CYLD negatively regulates NF-kappaB signalling by deubiquitination. Nature 424, 801-805
3 microliters of reagents (buffer in columns 3 and 4 as negative control and 1nM USP1/UAF1 complex in columns 1, 2, and 5-48) are dispensed into Greiner black solid bottom 1536-well assay plates. Compounds are then transferred via Kalypsys pin tool equipped with 1536-pin array (10nl slotted pins, V&P Scientific, San Diego, CA). Following an incubation step of 15 min at room temperature, 1ul of Ub-Rho substrate (150nM final concentration) is added to initiate the reaction. The plates are immediately centrifuged at 1000 rpm for 15 seconds, and subsequently transferred to a ViewLux high-throughput CCD imager (PerkinElmer) wherein kinetic measurements of fluorescence are acquired using 480 nm excitation/540 nm emission filter set (6 reads every 60 seconds, see Table 1). All reagents are diluted in an assay buffer consisting of 50mM HEPES (pH 7.8), 0.5mM EDTA, 0.1 mg/ml BSA, 1mM TCEP, and 0.01% Tween-20.
% is scaled to controls: 0 for no effect and ±100 for the full control effect.

Activity change, negative = inhibition, inactive:
COc1cccc(-c2cncnc2-n2ccnc2)c1 -12.6% [at 114 µM], CCNc1ncc2nc(C)c(=O)n(Cc3cccs3)c2n1 -14.4%, COCCNc1ccnc(-c2cccc(NS(C)(=O)=O)c2)n1 -10.3% [at 114 µM], CN(Cc1ccco1)c1ncncc1-c1ccoc1 -10.6%, Cc1noc(C)c1-c1cc(N2CCNCC2)ncn1 -5.4%, COCCNc1ncnc2ccc(-c3ccc(C(=O)N(C)C)cc3)cc12 -9.86%, COc1ccc(CNc2ncnc3ccc(-c4ccccc4OC)cc23)c(OC)c1 -16.2%, Cc1cnc(CNc2ncncc2-c2ccc(C(=O)N(C)C)cc2)cn1 -0.419% [at 114 µM], COc1ccc(Oc2ncc3nc(-c4ccc(Cl)cc4)c(=O)n(C[C@H]4CCCO4)c3n2)cc1 -9.94%, O=c1c(-c2ccc(Cl)cc2)nc2cnc(N3CCOCC3)nc2n1-c1ccccc1 -6.83%, COc1ccc(-c2nc3cnc(N4CCOCC4)nc3n(C[C@H]3CCCO3)c2=O)cc1 -8.31%, O=c1c(-c2cc(F)cc(F)c2)nc2cnc(N3CCOCC3)nc2n1Cc1cccs1 -7.47%, NCCC(=O)NCCc1cnc[nH]1 10.1%, Cc1ccccc1-c1cncnc1NCc1cccs1 -10%, Cc1cnc(CNc2ncnc3ccc(-c4c(C)noc4C)cc23)cn1 -14.6%, CCNc1ncc2nc(-c3cn(C)c4ccccc34)c(=O)n(-c3ccccc3)c2n1 -6.41%, O=c1cnc2cncnc2n1Cc1ccccc1Cl -16.4%, COc1cccc(Cn2c(=O)c(C)nc3cnc(OC)nc32)c1 -6.29%, Cn1c(=O)c(-c2ccc(Cl)cc2)nc2cnc(Oc3cccc(Cl)c3)nc21 -18.7%, COc1cccc(Cn2c(=O)cnc3cncnc32)c1 -8.29%, CN(Cc1ccco1)c1ncncc1-c1cccc(C#N)c1 -6.74%, CN1CCN(c2ncc3ncc(=O)n(C4CC4)c3n2)CC1 -9.74%, COCCn1c(=O)c(-c2cccc(C#N)c2)nc2cnc(OC)nc21 -7.78%, COc1ncc2nc(-c3cc(F)cc(F)c3)c(=O)n(-c3ccccc3)c2n1 -7.86%, c1ccc(CNc2cc(-c3cccnc3)ncn2)cc1 -11.1%, COc1cccc(Cn2c(=O)c(-c3cc(F)cc(F)c3)nc3cnc(N4CCN(C)CC4)nc32)c1 -6.33%, COc1ccc(-c2nc3cnc(N4CCN(C)CC4)nc3n(-c3ccc(OC)cc3)c2=O)cc1 -4.22%, Cn1cc(-c2nc3cncnc3n(Cc3ccc(F)cc3)c2=O)c2ccccc21 -5.95%, COc1ccc(-c2nc3cnc(N4CCOCC4)nc3n(C)c2=O)cc1 -8.2%, CN(C)c1ccc(-c2nc(N(C)Cc3ccco3)c3ccccc3n2)cc1 -14.1% [at 114 µM], COc1ccc(CNc2ncnc3ccc(-c4cccc(NS(C)(=O)=O)c4)cc23)c(OC)c1 -15.9%, COc1ccc(-n2c(=O)c(-c3cccs3)nc3cnc(N(C)C)nc32)cc1 -8.64%, COCCNc1ncnc2ccc(-c3cccnc3)cc12 -11.8%, COc1ccc(-n2c(=O)cnc3cnc(OC)nc32)cc1 -13.1%, COc1ncc2nc(C)c(=O)n(C3CC3)c2n1 -8.36%, CCNc1ncc2nc(C)c(=O)n(C)c2n1 -14.3%, Cc1noc(C)c1-c1nccc(NCc2cccnc2)n1 -6.21% [at 114 µM], CN(C)C(=O)c1ccc(-c2cncnc2N2CCNCC2)cc1 -4.37%, CC(=O)NCCNc1cc(-c2ccccc2C(F)(F)F)ncn1 -4.76%, CN(Cc1ccco1)c1ncnc2ccc(-c3ccccc3C(F)(F)F)cc12 -5.52%
